Bioassay records: PubChem BioAssay, National Center for Advancing Translational Sciences (NCATS)
Rows were chosen to be rich in hits. Some 3.3% of all compounds tested hit in one or more screens of this group.
PI5P4K alpha inh = blocks human PI5P4K alpha kinase activity. max response, %. PI5P4Kalpha enzyme, ADP-Glo luminescence, 60 min; active compounds read low. P48426. hit rate 1.2% among 330,000; active = max response of -50% or lower; inconclusive = between -30% and -50%; inactive = -30% or higher; note: value at the top dose of about 77 µM
Target sequence (P48426 whole entry, looked up): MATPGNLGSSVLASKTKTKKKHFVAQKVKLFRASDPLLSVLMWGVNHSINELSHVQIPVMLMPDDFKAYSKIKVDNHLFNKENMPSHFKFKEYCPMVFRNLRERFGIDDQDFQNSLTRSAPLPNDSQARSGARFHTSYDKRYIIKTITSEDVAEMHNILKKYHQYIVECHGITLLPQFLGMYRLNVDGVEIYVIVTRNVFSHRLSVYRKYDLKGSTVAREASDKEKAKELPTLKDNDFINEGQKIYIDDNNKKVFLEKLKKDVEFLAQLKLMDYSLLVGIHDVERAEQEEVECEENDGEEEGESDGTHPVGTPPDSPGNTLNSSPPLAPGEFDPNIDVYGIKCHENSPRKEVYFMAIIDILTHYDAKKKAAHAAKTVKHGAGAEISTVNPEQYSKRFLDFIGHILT
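Quantitative HTS of the MLSMR library against PI5P4Kalpha with substrate. ATP added last at 5 microM final; room temperature, 60 minutes. Remaining ATP depleted, ADP converted and read as luminescence.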
USP2a inh = inhibitors of human ubiquitin-specific protease USP2a; Potency, µM (titrated, usually from 38.3 µM), inactives show at the highest dose activity change, negative = inhibition, most hits filed as inhibitors; USP2 core, Ub-CHOP2 coupled fluorogenic reporter, 485/531; O75604; hit rate 0.01% among 330,000;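 note: potency is the fitted concentration of half-maximal effect; plate controls were DMSO wells for no effect and full inhibition by NEM control for full effect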
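Cell-free coupled assay: 10nM USP2 core preincubated 30min RT with compound in Tris-HCl pH 8.0/CaCl2/CHAPS buffer, then 25nM Ub-CHOP2 and 25nM reporter substrate; fluorescence (Ex 485/Em 531) read after 60min RT, normalized to NEM inhibition, concentration-response curves fitted.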
WRN helicase inh = blocks human WRN helicase. Q14191. AID 651768. Potency, µM (highest dose often 114 µM), inactives show at the top dose activity change, negative = inhibition, actives largely listed as inhibitors. hit rate 0.46% among 360,000. WRN helicase unwinding, fluorescent forked duplex, kinetic; note: potency is the fitted concentration of half-maximal effect; nearly all actives have a fitted effect of over 55% in size
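WRN at 20 nM final was preincubated with compound for 15 min at room temperature; reaction started with 100 nM forked duplex oligonucleotide carrying fluorophore and quencher plus 2 mM ATP (final). Unwinding followed kinetically by red fluorescence (ex 525/em 598 nm).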
USP1-UAF1 inh = inhibitors of human USP1/UAF1 deubiquitinase; O94782; recombinant USP1/UAF1, Ub-Rhodamine cleavage fluorescence; Potency, µM (titrated, usually from 57.1 µM), inactives show at the top dose activity change, negative = inhibition, actives largely listed as inhibitors; hit rate 0.23% among 390,000; note: potency is the fitted concentration of half-maximal effect; nearly all actives have a fitted effect of over 60% in size
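USP1/UAF1 complex at 1 nM was preincubated with compound for 15 min at room temperature, then Ub-Rho substrate (150nM final) was added. Fluorescence (480/540 nm) was read kinetically, 6 reads every 60 seconds.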
PLK1 PBD block = inhibitors of human PLK1 polo-box domain binding. P53350. Potency, µM, for inactives: max response, negative = inhibition, actives largely listed as inhibitors. AID 720504. hit rate 2.8% among 360,000. Plk1 PBD binding of FITC phosphopeptide, fluorescence polarization; note: potency is the fitted concentration of half-maximal effect; series mostly up to about 57 µM; nearly all actives have a fitted effect of over 65% in size
ADP-Glo counter = ADP-Glo luciferase interference, PI5P4K counter-screen. shares compounds with PI5P4K alpha inh. ADP-Glo detection counter-screen, luciferase luminescence, no enzyme. AID 743285. 1,100 tested, under 10 active. Potency, µM (titrated, usually from 76.9 µM), inactives show at the top dose activity change, negative = inhibition, actives largely listed as inhibitors
Active calls of the source: *; ? = inconclusive; nt = not tested or not shown; [ ] = another dose, or the depositor's remark. Unless noted, calls come from the whole dose curve; as a rule, active = well fitted curve in the direction sought with a large enough effect; inconclusive = small, poorly fitted or top-dose-only effect, or another doubt; inactive = no such curve, though single readings can be large; an effect the other way counts as inactive or inconclusive. Unless noted, % is set by controls: 0 for no effect and ±100 for the full control effect.

SMILES	PI5P4K alpha inh	USP2a inh	WRN helicase inh	USP1-UAF1 inh	PLK1 PBD block	ADP-Glo counter
NS(=O)(=O)c1ccc2c(c1)C1C=CCC1C(C1CC=CCC1)N2 (stereo unspecified)	-79.8*	7.3%	?	-23.9%	-24.5%	-12.6%
O=C(CN1CCN(c2ccccc2F)CC1)NCc1ccccc1	-13.6	1.0%	7.7%	-21.6%	-3.2%	2.4%
O=C(/C=C/c1ccccc1)Nc1nc(-c2cccs2)ns1	nt	nt	nt	-7.6%	nt	nt
CC1=CC2=NC(=O)CC(C)(C(=O)N(CC(=O)NC(C)(C)C)C3CCCC3)N2C=C1 (stereo unspecified)	nt	-1.6%	0.1%	-18.7%	-5.8%	nt
Cn1c(N)c(C#N)c2c(c1=S)CSC(C)(C)C2	-15.2	2.3%	-4.2%	-16.3%	-26.7%	nt
CN(C)C(=O)c1ccc(NC(=O)COC(=O)C2=COCCO2)cc1	?	0.9%	1.3%	-3.2%	-6.9%	1.7%
COc1cccc2cc(C(C)N(CCCN3CCOCC3)C(=O)Nc3ccccc3)oc12 (stereo unspecified)	-1.9	0.5%	1.5%	-2.9%	1.1%	0.3%
COc1cc(Br)cc(CNc2ccc(F)c([N+](=O)[O-])c2)c1O	-28.2	-5.5%	-9.0%	-20.7%	-2.1%	0.4%
Cc1nc2c(nnn2Cc2ccccc2)c(=O)[nH]1	-87.7*	3.8%	?	?	4.74µM*	1.7%
Cc1cc(C(=O)Nc2cccc3c2O[C@@H](CN(C)S(C)(=O)=O)[C@H](C)CN([C@@H](C)CO)C3=O)n(C)n1	-0.4	-0.2%	3.7%	?	-16.4%	1.5%
Cc1cccc(C)c1NC(=O)C(c1ccc(C#N)cc1)n1c(=O)c(-c2ccco2)nc2ccccc21 (stereo unspecified)	-52.8*	nt	-3.3%	nt	-12.6%	-1.5%
CC1=C(C(=O)Nc2ccc(C)c(C)c2)C2(CCCCCC2)OC1=O	nt	nt	nt	2.4%	nt	nt
CN(c1ccc(-c2csc(NC(=O)CCCc3nc4ccccc4c(=O)[nH]3)n2)cc1)S(C)(=O)=O	-55.5*	nt	3.5%	-17.2%	6.9%	-9.3%
COCCn1c(=S)[nH]c2cc(C(=O)NCCc3ccccc3)ccc2c1=O	-57.6*	1.0%	-10.2%	-25.8%	-6.8%	0.7%
O=C(O)CCC(=O)N1CCC(n2nnc3cc(C(F)(F)F)ccc32)CC1	-23.7	-2.0%	-5.6%[11.6 µM]	-13.5%	-1.3%	2.1%
Clc1cccc(Cl)c1CNc1ccc(N2CCCC2)cc1	-50.9*	-0.8%	-10.2%[57.1 µM]	-11.5%	?	-13.5%
CCOC(=O)C1CCCN(C(=O)c2ccc(F)c(C)c2)CC1 (stereo unspecified)	?	nt	-3.5%	nt	-4.7%	-1.0%
CC(C)C(c1nnnn1Cc1ccco1)N1CCN(c2cccc(Cl)c2)CC1 (stereo unspecified)	3.4	-0.6%	-3.5%	-17.4%	-6.7%	nt
CC(C)(C)[C@H]1C=C(C(=O)N2CCOCC2)O[C@@H](OCc2ccc(CO)cc2)C1	0.5	0.5%	-2.6%	2.2%	-9.3%	3.2%
Cc1cc(C(=O)OCC(=O)Nc2cc(S(=O)(=O)N3CCOCC3)ccc2Cl)c(C)o1	4.5	-3.3%	-10.7%[57.1 µM]	-2.9%	-3.8%	1.0%
CCc1ccc(S(=O)(=O)NCc2nc3cccnc3n2Cc2ccccc2Cl)cc1	nt	nt	nt	-5.5%	nt	nt
CCOc1ccc(-c2cc(C(=O)NCCc3ccccc3)c3c(-c4ccc(C)cc4)[nH]nc3n2)cc1	nt	nt	nt	-20.9%	nt	nt
CN1CCN(C(c2ccc(Br)cc2)c2cc(Cl)c3cccnc3c2O)CC1 (stereo unspecified)	-84.3*	-6.7%	-22.7%	?	5.32µM*	-6.6%
Cc1ccccc1CNC(=O)C1CCC(=O)N(CC2CCCCC2)C1 (stereo unspecified)	-6.1	0.1%	-13.2%	-13.5%	-6.8%	nt
c1cc2c(cc1C1=NNC(=NC3CC3)SC1)OCCO2	-50.9*	-1.1%	0.0%	-0.2%	-29.4%	?
SMILES	PI5P4K alpha inh	USP2a inh	WRN helicase inh	USP1-UAF1 inh	PLK1 PBD block	ADP-Glo counter
COc1ccc(-c2cc(C(F)F)n3ncc(C(=O)n4ccnc4C)c3n2)cc1	-25.7	0.5%	-2.7%	-8.6%	-15.8%	2.8%
C#CCOCCOCCOCCNc1nc(N2CCN(C(=O)CCCCCCCCCCNC(=O)[C@@H](CCC(=O)O)n3cc(CCCCCN)nn3)CC2)nc(N2CCN(C(=O)CCCCCCCCCCNC(=O)[C@@H](CCC(=O)O)n3cc(CCCCCN)nn3)CC2)n1	-19.3	-13.8%	1.1%	-24.2%	-2.3%	nt
CC(=O)Nc1ccccc1OCc1cc(=O)n2c(C)csc2n1	nt	nt	nt	-29.7%	nt	nt
Nc1nc(Nc2ccccc2)sc1C(=O)c1ccccc1	-65.1*	3.2%	-10.3%	-6.2%	-14.9%	4.5%
COc1ccc(CCNC(=O)CCSCc2ccccc2Cl)cc1OC	nt	nt	nt	-0.2%	nt	nt
CCCn1c(C)cc(-c2csc(N)n2)c1C	-58.3*	1.1%	-31.3%	-15.3%	-18.6%	-8.3%
Cc1ccc(N(C(=O)CNC(=O)c2ccco2)C(C(=O)NC2CCCC2)c2cccnc2)c(C)c1 (stereo unspecified)	-58.5*	2.5%	7.2%	?	-4.4%	-0.7%
Cc1c(C(=O)Nc2cccc(C(F)(F)F)c2)oc2ccc3c(c12)C(=O)CC(C)(C)O3	nt	nt	nt	-37.0%	nt	nt
O=C(CN1C(=O)c2ccccc2C1=O)Nc1ccccc1	0.1	2.9%	-1.9%	-19.7%	-5.3%	nt
O=C(COC(=O)CCc1nc2ccccc2c(=O)[nH]1)Nc1ccc(Cl)cn1	-55.3*	3.5%	-1.0%	-23.3%	15µM*	0.9%
COc1ccc2cc3cc(C(=O)N4CCN(c5ccccc5F)CC4)oc3nc2c1	nt	nt	nt	-11.9%	nt	nt
CC1(C)CC[C@]2(C(=O)O[C@@H]3O[C@H](CO)[C@@H](O)[C@H](O)[C@H]3O)CC[C@]3(C)C(=CCC4[C@@]5(C)CC[C@H](O[C@@H]6O[C@H](C(=O)O)[C@@H](O[C@H]7OC[C@@H](O)[C@@H](O)[C@@H]7O)[C@H](O)[C@H]6O)C(C)(C)C5CC[C@]43C)[C@@H]2C1 (stereo partly specified)	-23.9	-0.3%	-1.7%	-27.1%	-7.2%	nt
c1ccc2c(OCCCCN3CCOCC3)cccc2c1	-13.9	0.5%	-4.5%[11.6 µM]	-3.8%	?	0.8%
NC(Cc1ccc(C(F)(F)F)cc1)c1csc(NC(=O)Nc2ccccc2)n1 (stereo unspecified)	-56.0*	nt	-9.2%	nt	0.2%	-2.2%
CC1Cc2ccccc2N1C(=O)COC(=O)CCc1nc2ccccc2c(=O)[nH]1 (stereo unspecified)	-50.5*	14.1%	-11.5%	0.9%	4.23µM*	-3.1%
COc1ccc(CNC(=O)c2ccc3c(c2)N(Cc2c(F)cccc2Cl)C(=O)CS3)cc1	nt	nt	nt	-14.7%	nt	nt
